Data from ChEMBL document CHEMBL4513148, “CO-ADD screening of Stellenbosch University (South Africa) compounds”.
The campaign covered roughly 23,000 compounds. About 30 (0.1%) showed an effect of 50% or more. This is one part of a sample in which strong results are shown more often than they occur. Measured potencies and affinities stand elsewhere.

tested on: Pseudomonas aeruginosa; conditions: Concentration 32 ug.mL-1; ASSAY_TEST Inhibition of Bacterial Growth; detection method Absorption (OD600); MEDIA CAMHB; plate type 384well; NBS; CORNING #3640; time 18 hr

SMILES | Inhibition [%]
CC(C)(CO)[C@@H](O)C(=O)NCCC(=S)NCCc1ccccc1 | 38.53
CC(CC(=O)NCCc1ccccc1)NC(=O)[C@H](O)C(C)(C)CO (stereo partly specified) | 72.5
CC(C)(C)C(O)C(=O)NCCC(=O)NCCc1ccccc1 (stereo unspecified) | 40.95
CC(C)(CO)[C@@H](O)C(=O)N/C=C/C(=O)NCCc1ccccc1 | 39.92
CC(C)(CN)C(O)C(=O)NCCC(=O)NCCc1ccccc1 (stereo unspecified) | 51.6
CC(C)(COP(=O)(O)O)[C@@H](O)C(=O)NCCC(=O)NCCc1ccccc1 | 35.19
